An excerpt weighted towards active compounds, which were near 17% of everything screened.
TGFb inhibitor: inhibitors of TGF-b signaling; HepG2 CAGA-GFP TGF-b/SMAD3 reporter, GFP fluorescence, 18 h; TGF-beta stimulated, 500 pg/mL final; Potency, µM (highest dose often 46.1 µM), hits mostly inhibitors; 1.2% of 410,000 active; further: nearly all actives have a fitted effect of over 65% in size
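HEPG2 CAGA-GFP cells (1000/well, DMEM with 1% FBS) were pre-incubated 2 h at 37 degrees C, given compound by pin tool, then stimulated with TGF-beta at 500 pg/mL final for 18 h before per-cell GFP fluorescence imaging.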
DT40 TDP1 no CPT: qHTS for Inhibitors of human tyrosyl-DNA phosphodiesterase 1 (TDP1): qHTS in cells in absence of CPT. 15% of 420,000 active. Potency, µM (series often up to 46.2 µM), usual class: inhibitors. DT40 Tdp1-/- hTDP1 cells, no CPT, ATP luminescence, 48 h; further: nearly all actives have a fitted effect of over 55% in size
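Growth kinetics read by CellTiter-Glo luminescence after ≥48 hr at 37 °C. Cells: DT40 Tdp1-/- stably carrying human TDP1, 400 per well, compound exposure in the absence of CPT (DMSO vehicle).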
HT1080 IDH1KD tx: HT-1080 IDH1 knockdown cell toxicity (counter line); HT-1080 IDH1 knockdown viability, ATP luminescence, 48 h; Potency, µM (doses to about 46.1 µM), actives largely listed as cytotoxic; 2% of 360,000 active; AID 686971
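Using the IDH1-knockdown HT-1080 line run in the same batch and compound series as the NT line, viability after 48 h at 37 °C was determined by CellTiter-Glo luminescence and expressed as % activity.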
HepG2 tox: counter-screen for TGF-b inhibitors: cytotoxicity in HepG2 cells; HepG2 CAGA-GFP viability, ATP luminescence, 18 h; Potency, µM (top dose mostly 46.1 µM), hits mostly cytotoxic; 0.76% of 410,000 active; AID 588856
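CellTiter-Glo luminescence gave cytotoxicity after 18 hours at 37 degrees C. The cells were HepG2 CAGA-GFP in 1% FBS DMEM, stimulated with 500 pg/mL TGF-beta after compound addition. %Activity was normalised to no-cell wells (complete cell-killing) and DMSO (no toxicity), and curves were fitted and classified.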
DT40 TDP1 CPT: growth inhibition of DT40 Tdp1-/-;hTDP1 cells with camptothecin (screen for TDP1 inhibitors). 12% of 420,000 active. Potency, µM (titrated, usually from 46.2 µM), hits mostly inhibitors. AID 686979. chicken DT40 Tdp1-/-;hTDP1 cells + 20 nM CPT, ATP luminescence, 48 h; further: nearly all actives have a fitted effect of over 55% in size
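Chicken DT40 Tdp1-/- cells stably complemented with human TDP1 were seeded at 400 cells/well in medium containing 20 nM camptothecin, exposed to pin-transferred compounds, and grown at 37 °C for at least 48 hr. Viability was read as ATP luminescence.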
HT1080NT lethal: kills 2HG-producing HT-1080-NT fibrosarcoma cells; HT-1080-NT fibrosarcoma viability, CellTiter-Glo ATP luminescence, 48 h; Potency, µM (series often up to 46.1 µM), hits mostly cytotoxic; 1.6% of 360,000 active;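 further: NT is the 2HG producing partner of a matched IDH1 knockdown line; nearly all actives have a fitted effect of over 55% in size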
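Toxicity toward the 2HG-producing NT line was scored as %Activity, normalised to DMSO and no-cell wells, from CellTiter-Glo luminescence after 48 hours' treatment.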
A number is an active result; - = inactive; ? = inconclusive; . = not tested or not shown. The call rests on the fitted dose curve; in most records, active means well fitted curve in the direction sought with a large enough effect; inconclusive means small, poorly fitted or top-dose-only effect, or another doubt; inactive means no such curve, though single readings can be large; an effect the other way counts as inactive or inconclusive.

SMILES	TGFb inhibitor	DT40 TDP1 no CPT	HT1080 IDH1KD tx	HepG2 tox	DT40 TDP1 CPT	HT1080NT lethal
CCOC(=O)c1cc(-c2ccccc2)n(CCCC(=O)Nc2ccc(C)c(Cl)c2)c1C	11µM	23µM	.	-	?	.
CC(C)(C)n1ncc2c(=O)n(Cc3ccc(F)c(C(F)(F)F)c3)cnc21	?	.	.	-	.	.
Cc1ccc(NC(=O)c2cc(S(=O)(=O)N3CCc4ccccc43)cn2C)cc1C	?	?	-	-	?	?
CCOC(=O)c1c(C)[nH]c(CCC(=O)Nc2cc(C)cc(C)c2)c1C	-	23µM	.	-	?	.
CC(C)=CCc1c(O)cc2oc3c(CC=C(C)C)c(O)c(O)c(CC=C(C)C)c3c(=O)c2c1O	6.3µM	21µM	?	8.9µM	?	?
O=C(NS(=O)(=O)Oc1ccc(F)c(Cl)c1)OC[C@@H]1CCCN2CCCCC12 (stereo partly specified)	-	-	-	-	-	-
CC1(Cc2cc(Cl)ccc2C(F)(F)F)C(=O)Nc2ccc(-c3ccc(F)c(Cl)c3)cc21 (stereo unspecified)	?	?	-	-	?	?
Cc1cc(C)c2cc(CN(Cc3ccc4c(c3)OCO4)Cc3nnnn3Cc3ccco3)c(=O)[nH]c2c1	-	?	-	-	?	-
O=C(Nc1ccc(F)cc1)c1cccc2c1C(=O)N(CC1CCCO1)C2 (stereo unspecified)	-	-	-	-	-	-
O=C(NCC1CC1)c1cccc2c1C(=O)c1ccc(-c3ccc(OC(F)(F)F)cc3)cc1S2(=O)=O	-	23.1µM	-	-	13µM	-
C(=C\n1nnc2ccccc21)/c1ccc[nH]1	-	23.1µM	-	-	18.4µM	-
CN1CCN(C(=O)Nc2cccc(-c3ccccc3)c2)CC1	-	-	-	-	-	-
CC(C)Cn1c(N)c(C(=O)NCC2CCCO2)c2nc3ccccc3nc21 (stereo unspecified)	?	26µM	?	-	?	?
Cc1c(C(=O)OC2CCCCC2)[nH]c2c1C(=O)CC(c1ccccc1Cl)C2 (stereo unspecified)	-	2.1µM	.	-	4.1µM	.
N#Cc1cccc(NC(=O)CCc2ccc(S(=O)(=O)N3CCOCC3)cc2)c1	-	-	-	-	-	-
CC(=O)O[C@@H]1C(=O)O[C@@H]2[C@H]1OC(=O)[C@@H]2OC(C)=O	.	-	.	.	-	.
COc1cc(CNCCNC(=O)c2nonc2N)ccc1OCc1ccc(Cl)cc1	?	21µM	16µM	-	?	?
CC(=O)c1ccc(NC(=O)/C=C/c2ccc(C)cc2)cc1	-	-	-	-	-	-
COc1ccccc1N1CCN(CC(=O)NCc2ccc(Cl)cc2)CC1	-	?	-	-	-	-
Clc1ccc(C2=Nc3cc(Cl)ccc3OC2)cc1	-	?	-	-	?	-
CCOC(=O)c1ccc(N2CCN(c3cc(C)ccc3C)CC2)c(NC(=O)Nc2ccc(Cl)cc2)c1	-	4.61µM	.	-	4.61µM	.
CC[C@]1(c2cccc(C)c2)C(=O)N(C(=O)OC)N1C(=O)OC	?	13µM	-	-	5.17µM	-
COc1ccc(CCNC(=O)c2ccc(OC)c(OC)c2)cc1OC	-	-	-	-	-	-
Cc1cccc(NC(=O)CSc2nc3c(oc4ccccc43)c(=O)n2-c2ccccc2)c1C	-	20.6µM	.	-	?	.
CCCc1nnc(SCc2ccc(OC)cc2)n1N	-	18.4µM	-	-	25.9µM	-
Cc1ccc(Nc2c(-c3cccnc3)nc3ccc(C)cn23)cc1	-	?	.	-	?	.
Cc1ccc(NC(=O)c2ccc(C(C)(C)C)cc2)cc1-n1cnnn1	-	29µM	-	-	?	-
COc1ccc(C)cc1Nc1c2c(nc3ccccc13)CCC2	7.9µM	2.6µM	1.2µM	-	3.3µM	?
O=C(COC(=O)C1CCN(S(=O)(=O)c2ccccc2C(F)(F)F)CC1)NCc1ccc(F)cc1	-	-	-	-	-	-
